Laboratory results: PubChem BioAssay AID1159580 (chemical genetic matrix, 2015)
“And” between values parts separate entries of the source, which are not always exact repeats. Equal entries are not always repeated. The campaign covered roughly 5,500 compounds. About 2,000 (36%) were called active. Another 18% or so got no clear call; they are omitted. Rule as the data show it: active = normalized growth mostly below about 0.91 (no sharp cut-off); inconclusive = no clear call, values can overlap the other calls; inactive = mostly above about 0.92. This is one part of the list.

Test: chemical genetic growth profiling, strain panel (AID 1159580);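 also: tested at 20 µM; growth read once vehicle control cultures reached saturation at 30 °C; 1 = growth at the plate median or of vehicle wells; lower values mean less growth of the strain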
Details: S. cerevisiae deletion strains, growth OD

Measured: normalized growth

Cc1ncc(CNC(=O)N(CCCl)N=O)c(N)n1
inactive: locus YAL013W, strain DEP1, active compounds read low 1.01 and 1 | locus YAL021C, strain ccr4, active compounds read low 0.948 | locus YAL026C, strain drs2, active compounds read low 1.02 | locus YAL030W, strain snc1, active compounds read low 1.01 | locus YAL040C, strain CLN3, active compounds read low 0.981 | locus YBL061C, strain skt5, active compounds read low 1.01 | locus YBR009C, strain hhf1, active compounds read low 0.992 | locus YBR021W, strain FUR4, active compounds read low 0.994 | locus YBR023C, strain chs3, active compounds read low 1 | locus YBR171W, strain sec66, active compounds read low 1.02 | locus YBR229C, strain ROT2, active compounds read low 1.03 | locus YBR231C, strain swc5, active compounds read low 1.03 | locus YBR279W, strain paf1, active compounds read low 1 | locus YCL011C, strain gbp2, active compounds read low 1 | locus YCL016C, strain dcc1, active compounds read low 0.978 | locus YCL029C, strain bik1, active compounds read low 0.985 | locus YCL061C, strain MRC1 (second series), active compounds read low 1 | locus YCL061C, strain MRC1, active compounds read low 0.999 | locus YCL069W, strain vba3, active compounds read low 1.01 | locus YCR088W, strain abp1, active compounds read low 1.01 | locus YDL005C, strain med2, active compounds read low 1.01 | locus YDL035C, strain GPR1, active compounds read low 1 | locus YDL040C, strain nat1, active compounds read low 1.02 | locus YDL074C, strain BRE1, active compounds read low 1.02 | locus YDL101C, strain DUN1, active compounds read low 1.01 | locus YDL134C, strain PPH21, active compounds read low 1.03 | locus YDL185W, strain tfp1, active compounds read low 0.985 | locus YDL192W, strain arf1, active compounds read low 0.997 | locus YDR001C, strain nth1, active compounds read low 1.01 | locus YDR069C, strain doa4, active compounds read low 1.02 | locus YDR101C, strain arx1, active compounds read low 0.983 | locus YDR137W, strain rgp1, active compounds read low 1.04 | locus YDR150W, strain NUM1, active compounds read low 1.03 and 0.998 | locus YDR159W, strain sac3, active compounds read low 1.08 | locus YDR162C, strain NBP2, active compounds read low 1 | locus YDR195W, strain ref2 0.993 | locus YDR297W, strain sur2, active compounds read low 1.02 | locus YDR318W, strain mcm21, active compounds read low 1 | locus YDR334W, strain swr1, active compounds read low 1.02 | locus YDR335W, strain msn5, active compounds read low 1.01 | locus YDR363W, strain ESC2, active compounds read low 1 | locus YDR388W, active compounds read low 0.986 | locus YDR392W, strain spt3, active compounds read low 0.917 | locus YDR502C, strain sam2, active compounds read low 0.99 | locus YEL003W, strain gim4, active compounds read low 1.01 | locus YEL037C, strain rad23, active compounds read low 1.01 | locus YEL061C, strain CIN8 (second series), active compounds read low 1.01 | locus YEL061C, strain CIN8, active compounds read low 1.02 | locus YER002W, strain NOP16, active compounds read low 1 | locus YER015W, strain faa2, active compounds read low 0.982 | locus YER016W, strain bim1, active compounds read low 1.02 | locus YER110C, active compounds read low 0.979 | locus YER111C, strain swi4, active compounds read low 1.01 | locus YER155C, strain BEM2 (second series), active compounds read low 1.03 | locus YER155C, strain BEM2, active compounds read low 1 | locus YER167W, strain BCK2, active compounds read low 1.01 | locus YFR010W, strain ubp6, active compounds read low 1.01 | locus YGL078C, strain dbp3, active compounds read low 0.991 | locus YGL086W, strain mad1, active compounds read low 1 | locus YGL167C, strain pmr1, active compounds read low 1 | locus YGL173C, strain kem1, active compounds read low 1.01 | locus YGL227W, strain vid30, active compounds read low 1.01 | locus YGL240W, strain doc1, active compounds read low 1.01 | locus YGL248W, strain PDE1, active compounds read low 1.02 | locus YGL253W, strain hxk2, active compounds read low 1.01 | locus YGR078C, strain PAC10, active compounds read low 1.01 | locus YGR135W, strain pre9, active compounds read low 1 | locus YGR229C, strain SMI1, active compounds read low 0.994 | locus YGR252W, strain gcn5, active compounds read low 0.976 | locus YHR013C, strain ard1, active compounds read low 1 | locus YHR027C, strain rpn1, active compounds read low 1.04 | locus YHR030C, strain SLT2, active compounds read low 1.02 and 0.958 | locus YHR079C, strain IRE1 (second series), active compounds read low 0.984 | locus YHR079C, strain IRE1, active compounds read low 0.957 | locus YHR094C, strain hxt1, active compounds read low 0.989 | locus YHR129C, strain ARP1, active compounds read low 1.02 | locus YHR142W, strain chs7, active compounds read low 1.01 | locus YHR200W, strain rpn10, active compounds read low 0.988 | locus YIL066C, strain RNR3, active compounds read low 1.02 | locus YIL073C, strain SPO22, active compounds read low 0.994 | locus YIL125W, strain kgd1, active compounds read low 0.995 | locus YIR030C, strain dcg1, active compounds read low 0.987 | locus YJL092W, strain hpr5, active compounds read low 0.978 | locus YJL095W, strain BCK1 (second series), active compounds read low 1.03 | locus YJL095W, strain BCK1, active compounds read low 0.999 and 0.951 | locus YJL115W, strain asf1, active compounds read low 1.01 | locus YJL129C, strain trk1, active compounds read low 1.03 | locus YJL134W, strain LCB3, active compounds read low 1.02 | locus YJL154C, strain vps35, active compounds read low 1.01 | locus YJL164C, strain tpk1, active compounds read low 0.988 | locus YJL166W, strain qcr8, active compounds read low 1.01 | locus YJL168C, strain set2, active compounds read low 0.99 | locus YJL187C, strain SWE1 (second series), active compounds read low 1.02 | locus YJL187C, strain SWE1, active compounds read low 0.993 | locus YJR043C, strain POL32, active compounds read low 0.902 | locus YJR066W, strain TOR1, active compounds read low 0.901
